Compound activity (PubChem)
In the library only some 1.9% were active in any assay of this set; here they are far more common.
GALR2 ag: GALR2 receptor agonists, primary screen, cell-based. Galanin receptor type 2 (Homo sapiens), O43603. GALR2-expressing cells, agonist activation read-out. activation, % (no concentration beside the values). actives 0.48% (n = 140,000). AID 803, 2007; in the data active = activation above about 5%, passing the limit was not always enough
GALR2 antag: GALR2 antagonists in receptor-expressing cells, primary screen. Galanin receptor type 2 (Homo sapiens), O43603. antagonist mode. inhibition, % at 4 µM. actives 0.39% (n = 140,000). AID 828, 2007; in the data active = inhibition above about 27%;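 also: cells stimulated with galanin 1-16 at roughly its EC80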
FAK inh: FAK kinase inhibitors, primary screen, biochemical. Focal adhesion kinase 1 (Homo sapiens), Q05397. biochemical FAK kinase activity assay. inhibition, %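 (tested at 7 µM)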. actives 0.84% (n = 97,000)
S1P2 antag: human S1P2 receptor antagonists, primary screen, cell-based | actives 0.21% (n = 97,000) | cell-based S1P2 antagonist assay, inhibition at 5 uM | inhibition, % at 5 µM | Sphingosine 1-phosphate receptor 2 (Homo sapiens), O95136; in the data active = inhibition above about 45%;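 also: CRE beta-lactamase reporter cells expressing human S1P2 stimulated with S1P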
Target sequence (O95136 whole entry, looked up): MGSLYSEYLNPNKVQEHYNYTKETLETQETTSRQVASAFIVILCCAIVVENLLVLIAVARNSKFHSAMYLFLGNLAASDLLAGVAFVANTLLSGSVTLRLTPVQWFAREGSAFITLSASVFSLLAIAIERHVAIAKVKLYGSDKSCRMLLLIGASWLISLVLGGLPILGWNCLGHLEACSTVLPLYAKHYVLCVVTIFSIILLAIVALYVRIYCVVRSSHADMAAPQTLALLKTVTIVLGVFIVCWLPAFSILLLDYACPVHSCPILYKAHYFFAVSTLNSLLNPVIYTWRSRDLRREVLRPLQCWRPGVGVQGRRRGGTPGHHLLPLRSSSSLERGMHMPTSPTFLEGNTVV
SDO1 yeast rescue: growth rescue of sdo1-depleted yeast, primary screen, S. cerevisiae, bone marrow failure model | S. cerevisiae sdo1-depleted JHY4D growth rescue, OD600 30 h; active compounds read high; pdr5 snq2 efflux-pump mutant strain | z-score at 10 µM | actives 0.21% (n = 140,000) | AID 817, 2007;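 active = z-score above 3 at both the 24 hr and the 30 hr optical density reads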
S1P2 agonist: S1P2 receptor agonists, primary screen, cell-based. S1P2-expressing cell line, agonist reporter read-out. activation, % at 4.5 µM. actives 0.46% (n = 97,000). AID 729, 2007; in the data active = activation above about 16%
FAK inh confirm: FAK kinase inhibitors, retest, confirmation, biochemical; shares compounds with FAK inh; FAK kinase biochemical inhibition assay; inhibition, % at 7 µM; actives 28% (n = 750); AID 794, 2007
GALR2 ag confirm: GALR2 agonists, retest of hits, confirmation, cell-based; shares compounds with GALR2 ag; GALR2-expressing cells, agonist activation; activation, % at 5.6 µM; actives 10% (n = 460); in the data active = activation above about 8.4%
BLA activ ctr: activators of NFAT-driven beta-lactamase reporter, confirmation, counter-screen for GALR2 agonist project, CHO NFAT-bla cells, FRET readout. AID 865, 2007. activation, % at 5.6 µM. actives 10% (n = 460). shares compounds with GALR2 ag. beta-lactamase FRET activation;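 active = activation above the screen-wide mean activation plus 3 SD, cut at about 8% in these data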
sdo1 rescue conf: SDO1-depleted yeast growth rescue, concentration-response, diseases of bone marrow failure, JHY4D, OD600; shares compounds with SDO1 yeast rescue; S. cerevisiae JHY4D (SDO1-depleted) growth rescue, 30 h; active compounds read high; efflux-deficient strain, SNQ2 and PDR5 mutated; OD recovery (concentration not given with the values); AID 949, 2007; actives 44% (n = 440);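 active = yeast growth recovered at 30 hours, either rising with dose fitted slope above 0.001 or with average optical density gain above 0.07, some results past the limit were not filed as active; inactive = growth falling with dose or no effect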
Of the large screens only hits and unclear results are named; the others gave an inactive call (follow-up assays come after a bar, where shown). Rule as the data show it, unless noted: active = inhibition above about 19%; inactive = the rest.

CCn1c(O)c(C(c2ccccn2)c2c(O)n(CC)c(=S)[nH]c2=O)c(=O)[nH]c1=S	none
O=C(c1cc(=O)[nH]c2ccc(Br)cc12)N1CCC2(CC1)OCCO2	none
CC(C)CNC(=O)c1c(N)n(Cc2ccco2)c2nc3ccccc3nc12	GALR2 ag 16.6, S1P2 agonist 32.9
CN1/C(=C\C=C\C2=[N+](C)c3ccc4ccccc4c3C2(C)C)C(C)(C)c2ccccc21	S1P2 antag 94.9
COc1ccc(P2(=O)Nc3ccccc3N2)cc1	FAK inh 39.8 | FAK inh confirm inactive
CC(C)N1C(=O)CC2(CC[N+](C)(CCOC(=O)C(O)(c3ccccc3)c3ccccc3)CC2)C1=O (stereo not given)	none
C[C@H]1CCC[C@@H](O)CCC/C=C/c2cc(O)cc(O)c2C(=O)O1	none
CC(C)CCNC(=O)c1c(N)n(Cc2ccc3c(c2)OCO3)c2nc3ccccc3nc12	S1P2 agonist 129.3
C=C(C)Cn1c(=O)n(CC2CS2)c2ccccc21 (stereo not given)	none (no result: FAK inh, S1P2 antag, S1P2 agonist)
O=c1cccc2n1CC1CC2CN(C(c2cccc(F)c2)c2sc3ncnn3c2O)C1 (stereo not given)	none
Nc1c(C(=O)NCc2ccco2)c2nc3ccccc3nc2n1CCN1CCCCC1	S1P2 agonist 27.8
CN1/C(=C\C=Nc2ccccc2)C(C)(C)c2ccccc21	none
CC(C)OCCCNC(=O)c1c(N)n(Cc2cccs2)c2nc3ccccc3nc12	GALR2 ag 28.6 (no result: FAK inh, S1P2 antag, S1P2 agonist)
COc1ccc(Cn2c(N)c(C(=O)NCc3ccco3)c3nc4ccccc4nc32)cc1OC	FAK inh 33.7 | FAK inh confirm inactive
Nc1c(C(=O)NC2CCCC2)c2nc3ccccc3nc2n1CC1CCCO1 (stereo not given)	GALR2 ag 32.5, FAK inh 35.5, S1P2 agonist 44.4 | FAK inh confirm inactive
OC1(CN2CCOCC2)C2CC3CC(C2)CC1C3 (stereo not given)	none
CCCCNC(=O)c1c(N)n(CCCOC)c2nc3ccccc3nc12	GALR2 ag 9.4 (no result: FAK inh, S1P2 antag, S1P2 agonist) | GALR2 ag confirm inactive | BLA activ ctr 13.9
CC(C)c1cccc(C(C)C)c1OCCn1ccnc1	none
CCCNC(=O)c1c(N)n(Cc2ccco2)c2nc3ccccc3nc12	GALR2 ag 17.9 | GALR2 ag confirm inactive | BLA activ ctr 11.1
COc1ccccc1N=Cc1c(O)n(C)c(=O)n(C)c1=O	SDO1 yeast rescue 3.23 | sdo1 rescue conf 0.0833
CC(C)OC(=O)c1c(N)n(Cc2ccco2)c2nc3ccccc3nc12	none
CNC(C(=O)c1ccccc1)C(OC)c1ccc(C)cc1 (stereo not given)	none (no result: FAK inh, S1P2 antag, S1P2 agonist)
C#CCNc1ccncc1S(=O)(=O)NC(=O)NC(C)C	none
CC(C)CCn1c(N)c(C(=O)NCc2cccs2)c2nc3ccccc3nc21	FAK inh 23.4 | FAK inh confirm inactive
C=CCN(CC=C)Cc1c[nH]c2ccccc12	none
CCCCn1c(C)c(C(=O)O)c2cc(OC)ccc21	FAK inh 31.8 | FAK inh confirm inactive
C[N+]1=C(/C=C/Nc2ccccc2)C(C)(C)c2ccccc21	SDO1 yeast rescue 6.15 (no result: FAK inh, S1P2 antag, S1P2 agonist) | sdo1 rescue conf 0.136
COc1ccc2c(c1)c(C(=O)O)c(C)n2CC(C)C	none
CCOC(=O)c1c(NS(=O)(=O)c2ccccc2)n(CCCOC)c2nc3ccccc3nc12	none (no result: FAK inh, S1P2 antag, S1P2 agonist)
CCn1c(=O)cc(SCC(=O)N2CCC3(CC2)OCCO3)c2ccccc21	none
CC/C(=N\N1CCCCCC1)c1c(O)n(-c2ccc(C)cc2)c(=O)[nH]c1=O	none (no result: FAK inh, S1P2 antag, S1P2 agonist)
Cc1cccc(N2C(=O)NC(=O)/C(=C\c3cccn3-c3ccc(Cl)cc3)C2=O)c1	S1P2 antag 56.1
O=C1C(=O)c2ccccc2-c2ccccc21	FAK inh 59.4 | FAK inh confirm 58.9
COCCCNC(=O)c1c(NC(=O)c2ccco2)n(Cc2ccccc2)c2nc3ccccc3nc12	none | GALR2 ag confirm inactive | BLA activ ctr inactive
O=C(C1CC(=O)N(C2CCCCCCC2)C1)N1CCC2(CC1)OCCO2 (stereo not given)	none
COc1cc(CN2CCN(c3cc(C)ccc3C)CC2)ccc1O	GALR2 ag 48.5 | GALR2 ag confirm inactive | BLA activ ctr inactive
CC(C)c1ccc(N2C(=O)NC(=O)/C(=C/c3cnc(-c4ccccc4)nc3)C2=O)cc1	none (no result: FAK inh, S1P2 antag, S1P2 agonist)
CNCCc1nc(N)n[nH]1	none
CSc1ncc(/C=C2/C(=O)NC(=O)N(c3ccc(C(C)C)cc3)C2=O)cn1	GALR2 ag 5.1 (no result: FAK inh, S1P2 antag, S1P2 agonist)
CCn1nc(-c2ccccc2)nc2c(=O)n(C)c(=O)nc1-2	GALR2 antag 95.0 (no result: FAK inh, S1P2 antag, S1P2 agonist)
O=[N+]([O-])c1ccc(C2[C@H]3C(c4ccccc4)=NC4(CCCC4)N23)cc1 (stereo not given in full)	none (no result: FAK inh, S1P2 antag, S1P2 agonist)
COCCCn1c(N)c(C(=O)OCCOC)c2nc3ccccc3nc21	none (no result: FAK inh, S1P2 antag, S1P2 agonist)
C[C@H]1CCC/C=C/C2C[C@H](O)CC2[C@H](O)/C=C/C(=O)O1 (stereo not given in full)	GALR2 antag 49.4 (no result: FAK inh, S1P2 antag, S1P2 agonist)
COCCNC(=O)c1c(N)n(CCC(C)C)c2nc3ccccc3nc12	GALR2 ag 15.9, FAK inh 26.1, S1P2 agonist 16.4 | FAK inh confirm inactive
O/N=C/c1c[nH]c2ccccc12	FAK inh 37.9 | FAK inh confirm inactive
CC(C)CNC(=O)c1c(N)n(Cc2ccc3c(c2)OCO3)c2nc3ccccc3nc12	GALR2 ag 40.2, FAK inh 31.0, S1P2 agonist 66.6 | FAK inh confirm inactive
COc1ccc(NP(=O)(Nc2ccc(OC)cc2)Oc2ccccc2)cc1	none (no result: FAK inh, S1P2 antag, S1P2 agonist)
Cc1ccc(C2=NC(C)(C)N3C2C3c2ccc([N+](=O)[O-])cc2)cc1 (stereo not given)	GALR2 ag 10.3 (no result: FAK inh, S1P2 antag, S1P2 agonist) | GALR2 ag confirm inactive | BLA activ ctr inactive
COC(=O)C(O)(c1c(C)[nH]c2ccccc12)C(F)(F)F (stereo not given)	none
O=P(OCC(F)(F)C(F)F)(N1CCCCC1)N1CCCCC1	none
